Compound activity from PubChem.
PABP1 MLLE inh: inhibitors of microRNA-mediated deadenylation, human PABP1 MLLE binding; P11940; GST-MLLE / FITC-PAM2 fluorescence polarization; inhibition, % at 20 µM; 0.36% of 360,000 active; in the data active = inhibition above about 35%, passing the limit was not always enough
eIF4E 4G PPI: eIF4E/eIF4G interaction inhibition in translation initiation | P63073+Q04637 | TR-FRET eIF4E-eIF4GI(517-606) binding, 2 h | inhibition, % at 21.7 µM | 0.37% of 220,000 active | AID 782;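 active = inhibition above about 30%, limit read from the data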
eIF4H inh: inhibitors of RNA binding by human eIF4H; eIF4H fluorescence polarization binding assay; 0.94% of 290,000 active; Q15056; AID 2012; inhibition, % at 35 µM;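 note: calls also rest on retests at 20 µM and on dose response follow-up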
PABP polyA inh: blocks human PABP binding to poly(A) RNA. P11940. fluorescence polarization. calls only at 35 µM. 1% of 290,000 active;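 note: calls also rest on retests at 20 µM and on dose response follow-up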
14-3-3 Bad PPI: disrupts binding of bovine 14-3-3 zeta to phospho-Bad peptide | AID 781 | P63103 | 0.71% of 220,000 active | TR-FRET 14-3-3zeta/Dy647-pBad peptide displacement, 1 h | inhibition, % at 21.7 µM;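 active = inhibition above about 70%, limit read from the data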
Target sequence (P63103 whole entry, looked up): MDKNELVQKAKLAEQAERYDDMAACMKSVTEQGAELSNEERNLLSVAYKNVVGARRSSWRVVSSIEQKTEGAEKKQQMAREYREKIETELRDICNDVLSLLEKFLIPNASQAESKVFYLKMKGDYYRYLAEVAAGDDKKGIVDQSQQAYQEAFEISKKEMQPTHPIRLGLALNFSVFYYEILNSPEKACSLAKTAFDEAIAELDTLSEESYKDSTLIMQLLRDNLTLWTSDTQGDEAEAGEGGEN
Large screens that a line does not name were inactive; [ ] = remark or other dose. The list is not random: actives were taken first. Their share in the collection is about 1.9%. Unless noted, the rule behind the calls is not given here.

Clc1ccc(SCCn2cncn2)cc1	14-3-3 Bad PPI 73
Cc1cccc(Nc2ncnc3ccccc23)c1	14-3-3 Bad PPI 73
O=C(NC1CCN(Cc2ccccc2)CC1)c1cncc(Br)c1	none
O=C1Nc2cc(Cl)cnc2N2CCCC12 (centres undefined)	eIF4H inh 61.0
CCCCOC(=O)C(C#N)c1nc2ccccc2nc1N1CCN(Cc2ccc3c(c2)OCO3)CC1 (centres undefined)	eIF4H inh 54, PABP polyA inh active
CCC(=O)c1ccc(NC(C)=O)cc1O	eIF4H inh 77, PABP polyA inh active
CN(C)S(=O)(=O)Nc1ccccc1F	none
COc1ccc(C(=O)c2c(C)c3cc(C)ccc3n2CC(O)CN2CCOCC2)cc1 (centres undefined)	none
O=C1N=C2SCCN2/C1=C\c1ccccc1Cl	PABP1 MLLE inh 39.4
O=Cc1cn[nH]c1-c1cccc([N+](=O)[O-])c1	none
O=C(NC(=S)Nc1cccc(C(F)(F)F)c1)c1csnn1	none
Nc1c(/C=C2/C=CC(=O)C(O)=C2)c(=O)nc2sc(CC(=O)N3CCCCC3)nn12	eIF4H inh 68.9, PABP polyA inh active (no result: eIF4E 4G PPI, 14-3-3 Bad PPI)
Fc1cccc(C[n+]2csc3ccccc32)c1	none
Cc1ccccc1C(=O)NNC(=O)C1CC(=O)N(c2ccc3c(c2)OCCO3)C1 (centres undefined)	none (no result: eIF4E 4G PPI, eIF4H inh, PABP polyA inh, 14-3-3 Bad PPI)
O=C(O)c1ccc(COc2ccccc2C=C2C(=O)c3ccccc3C2=O)cc1	PABP polyA inh active
COc1cc(/C=C2\SC(=O)N(c3ccc(Cl)cc3)C2=O)cc([N+](=O)[O-])c1O	eIF4E 4G PPI 71, eIF4H inh 96, 14-3-3 Bad PPI 93
Cc1ccc2nc3c(cc(C#N)c(=O)n3CCN3CCOCC3)c(=O)n2c1	none (no result: PABP1 MLLE inh, eIF4E 4G PPI, 14-3-3 Bad PPI)
CCCC(O)(c1ccc(CC)cc1)C(CN1CCOCC1)c1ccccc1 (centres undefined)	none (no result: eIF4E 4G PPI, 14-3-3 Bad PPI)
O=C(N/N=C/c1ccc(F)cc1)c1cc(-c2ccco2)nc2ccccc12	eIF4H inh 90, PABP polyA inh active
O=C(N/N=C/c1cc2c(cc1[N+](=O)[O-])OCO2)c1ccc2c(c1)OCO2	none (no result: eIF4E 4G PPI, 14-3-3 Bad PPI)
CC(OC(=O)CNC(=O)COc1ccccc1)C(=O)N(C)Cc1ccccc1 (centres undefined)	none (no result: eIF4E 4G PPI, eIF4H inh, PABP polyA inh, 14-3-3 Bad PPI)
CC(C)C1C(=O)N(Cc2cn(CC3CCCCC3)nn2)CCS(=O)(=O)N1Cc1ccc(-c2ccc(Cl)cc2)cc1 (centres undefined)	none (no result: eIF4E 4G PPI, eIF4H inh, PABP polyA inh, 14-3-3 Bad PPI)
FC(F)(F)c1ccccc1-n1c(CN2CCCCC2)n[nH]c1=S	eIF4E 4G PPI 85
O=c1c(-c2cc3ccccc3o2)[n+]([O-])c2ccccc2n1OCc1ccccn1	PABP polyA inh active
COc1cc2sc3cc(NCC[C@@H]4CCCN4C)ccc3c(=O)c2cc1OC	none (no result: eIF4E 4G PPI, eIF4H inh, PABP polyA inh, 14-3-3 Bad PPI)
COc1cc(CC(=O)N2CCN(S(=O)(=O)c3ccc(C)cc3)CC2)cc(OC)c1OC	none (no result: eIF4E 4G PPI, eIF4H inh, PABP polyA inh, 14-3-3 Bad PPI)
Cc1cc(C)n(-c2ncc3c(n2)N(CCO)CCOC3=O)n1	none
O=[N+]([O-])c1ccc(C(=S)N2CCCC2)cc1	none
COc1ccccc1CCc1nnc(CCC(=O)NC(C)Cc2cccs2)o1 (centres undefined)	none
O/N=C\c1cccn1-c1nccs1	eIF4H inh 10.5, PABP polyA inh active
CC1(OC(=O)CCc2ccccc2)C(=O)C=C2C=C(c3ccc(C#N)cc3)N(C3CCCCC3)C=C2C1=O (centres undefined)	PABP polyA inh active
COc1ccc(-c2nc3ccc(C)cn3c2Cc2ccsc2)cc1OC	none (no result: eIF4E 4G PPI, eIF4H inh, PABP polyA inh, 14-3-3 Bad PPI)
COc1ccc(Cl)cc1NC(=S)Nc1ccccc1F	PABP1 MLLE inh 41
CC(=O)Nc1ccccc1NC(=O)C/C(C)=N/NC(=O)C1CCCCC1	none (no result: eIF4E 4G PPI, 14-3-3 Bad PPI)
COc1cc(/C=N/NC(=O)c2cccc(NC(=O)c3ccccc3C)c2)ccc1O	none (no result: eIF4E 4G PPI, 14-3-3 Bad PPI)
O=C(Cn1cnc2ccccc2c1=O)c1ccc(OC(F)F)cc1	none (no result: eIF4E 4G PPI, 14-3-3 Bad PPI)
O=C(N/N=C\c1ccc(F)cc1)c1csnn1	14-3-3 Bad PPI 89
CCOc1cccc(N2C(=O)CC(NNC(=O)c3ccc(Br)o3)C2=O)c1 (centres undefined)	none
CCOn1c(=O)c(-c2cc3ccccc3o2)[n+]([O-])c2ccccc21	none
O=C(Cn1cnc2ccccc21)N/N=C/C(Br)=C/c1ccccc1	none
O=C1C(NS(=O)(=O)c2cccs2)=C(N2CCN(c3cccc(Cl)c3)CC2)C(=O)c2ccccc21	eIF4H inh 2.3, PABP polyA inh active
COc1ccc(OC)c(NS(=O)(=O)Cc2ccccc2)c1	eIF4H inh inconclusive, PABP polyA inh inconclusive, 14-3-3 Bad PPI 87[fluorescence artefact?] (no result: PABP1 MLLE inh)
COc1ccc(CNC(=O)CN(Cc2ccc(C)cc2)C(=O)c2csnn2)cc1	PABP1 MLLE inh 44 (no result: eIF4E 4G PPI, 14-3-3 Bad PPI)
Cc1ccc(-c2nnc(Nc3ccc4c(c3)OCO4)c3ccccc23)cc1S(N)(=O)=O	none
CC(C)c1ccc(NC(=O)C(c2ccc3c(c2)OCO3)N2CCCCC2)cc1 (centres undefined)	none
O=C(O)CCc1ccc(-c2cccs2)n1CCC(=O)O	eIF4H inh 49.2, PABP polyA inh active
CC(C)(C)n1nc2c(c1NC(=O)c1cccc(Cl)c1)CS(=O)(=O)C2	none (no result: eIF4E 4G PPI, 14-3-3 Bad PPI)
Cc1nc(-c2cccnc2)sc1C(=O)N/N=C/c1ccccc1Cl	14-3-3 Bad PPI 87
S=C(Nc1ccc2nc(-c3ccccn3)c(-c3ccccn3)nc2c1)N1CCCCC1	PABP polyA inh active
COc1ccc(NC(=S)N/N=C/c2ccc(F)cc2)cc1OC	PABP1 MLLE inh 45
Cn1c(SCC(=O)Nc2ccc3c(c2)oc2ccccc23)nnc1-c1ccccc1	14-3-3 Bad PPI 72[fluorescence artefact?]
CC(=O)c1ccc(NC(=O)C(C)N2CCN(C/C=C/c3ccccc3)CC2)cc1 (centres undefined)	none
N#C/C(=C\c1ccc(-c2cccc(Cl)c2)o1)C(=O)Nc1cccc2cccnc12	eIF4H inh 81.7, PABP polyA inh active
COc1cc(/C=C2/C(=O)NN(c3ccc(C)c(Cl)c3)C2=O)cc([N+](=O)[O-])c1O	none (no result: eIF4E 4G PPI, 14-3-3 Bad PPI)
CN(C)S(=O)(=O)c1cccc(N=c2scc(-c3ccc4c(c3)NC(=O)CO4)n2CC2CCCO2)c1 (centres undefined)	14-3-3 Bad PPI 70
O=C(O)c1cc(-c2ccccc2)n(-c2ccccc2C(=O)O)n1	eIF4E 4G PPI 42
Clc1cccc(-c2nc3c4ccccc4ccn3c2Cc2ccsc2)c1	none (no result: eIF4E 4G PPI, eIF4H inh, PABP polyA inh, 14-3-3 Bad PPI)
Cc1ccc(SCCCn2cncn2)cc1	none
Cc1ccccc1C1C(C#N)=C2NC(=O)c3c(sc4c3CCCCC4)N2C2=C1C(=O)CC(C)(C)C2 (centres undefined)	none (no result: PABP1 MLLE inh)
Cc1nnc(Nc2ccc3c(c2)OCO3)c2ccccc12	14-3-3 Bad PPI 82[fluorescence artefact?]
Cc1cc(C)cc(Nc2ccc(C(=O)O)cc2N)c1	eIF4H inh 54, PABP polyA inh active
Cc1cccc(C)c1NC(=O)CN(c1ccccn1)S(=O)(=O)c1ccc(F)cc1	none
CCc1cc(=S)n2c([nH]c3ccccc32)c1C#N	none
O=C(CN1CCOCC1)Nc1cc([N+](=O)[O-])ccc1Cl	eIF4H inh active
